# Only some compounds are listed: those with a hit (about 12% of all), similar ones and a draw of the others.
# G9a inh – blocks human histone lysine methyltransferase G9a; hit rate 8.8% among 350,000; Potency, µM (highest dose often 102 µM), hits mostly inhibitors; G9a H3K9 monomethylation, AlphaScreen, 2 h; Q96KQ7; note: nearly all actives have a fitted effect of over 75% in size
# Target sequence (Q96KQ7 913-1193 limits assumed): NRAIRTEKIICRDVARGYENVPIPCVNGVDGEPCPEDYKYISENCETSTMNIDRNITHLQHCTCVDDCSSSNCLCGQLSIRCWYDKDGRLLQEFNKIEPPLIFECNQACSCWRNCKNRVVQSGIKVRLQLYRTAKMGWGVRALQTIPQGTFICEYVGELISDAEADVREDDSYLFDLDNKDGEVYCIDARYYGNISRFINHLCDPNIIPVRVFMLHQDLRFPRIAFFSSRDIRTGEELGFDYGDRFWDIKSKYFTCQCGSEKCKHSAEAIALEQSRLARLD
#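 AlphaScreen detection with an anti-monomethyl H3K9 antibody quantified product after a 2 h room-temperature reaction containing 500 nM biotinylated H3K9 peptide, 20 µM SAM and 20 nM enzyme, which had been preincubated 15 min with compound.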
# Sfp inh – Sfp phosphopantetheinyl transferase inhibition; Q9F4F7; Biochemical Sfp PPTase activity, qHTS; Potency, µM, usual class: inhibitors; hit rate 3.5% among 310,000; AID 1490;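 note: the enzyme is Sfp with the accession as filed and its product quenches rhodamine fluorescence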
#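 Sfp 15 nM + cpd, 15 min RT; start w/ rhodamine-CoA 5 uM, BHQ-2-YbbR 12.5 uM (final); 50 mM Hepes pH 7.6, 10 mM MgCl2, 0.01% NP-40, 0.01% BSA; read 525/598 nm at 0 and 30 min.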
# JMJD2A Tudor inh – JMJD2A Tudor domain (human) inhibition; AlphaScreen JMJD2A-Tudor / H3K4me3 peptide binding; hit rate 4.4% among 390,000; Potency, µM (titrated, usually from 114 µM), hits mostly inhibitors; note: nearly all actives have a fitted effect of over 50% in size
# HP1b binding inh – blocks HP1-beta chromodomain binding to methylated histone tails; AID 540317; Potency, µM (titrated, usually from 114 µM), actives largely listed as inhibitors; P83916; AlphaScreen HP1-beta / biotin-H3K9me3 peptide binding; hit rate 0.56% among 390,000; note: nearly all actives have a fitted effect of over 70% in size
# Target sequence (P83916 whole entry, looked up): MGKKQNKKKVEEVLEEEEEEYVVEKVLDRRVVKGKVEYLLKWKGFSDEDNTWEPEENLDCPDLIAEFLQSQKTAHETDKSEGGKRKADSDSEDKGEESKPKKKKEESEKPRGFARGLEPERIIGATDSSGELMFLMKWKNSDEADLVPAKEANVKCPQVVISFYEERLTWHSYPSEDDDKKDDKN
#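 Compound inhibition of the preformed complex between 50 nM HP1-beta and 50 nM biotinylated H3K9me3 peptide was read by AlphaScreen. Buffer was PBS pH 7.4 with 0.01% Tween-20. Incubations ran 30 min at room temperature, with 10 ug/mL donor/acceptor beads.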
# BAZ2B inh – inhibitors of human BAZ2B bromodomain; Q9UIF8; AlphaScreen BAZ2B-H3K14Ac peptide displacement; Potency, µM (doses to about 114 µM), most hits filed as inhibitors; hit rate 4.4% among 360,000; note: nearly all actives have a fitted effect of over 60% in size
#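 Complex of BAZ2B and biotin-H3K14Ac (50 nM apiece) forms over 30 min at RT, then faces library compounds up to 110 uM for another 30 min; AlphaScreen beads added, 20 min dark incubation, luminescence read.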
# Numbers stand for hits; n = inactive; u = inconclusive; x = no result given; ! = not active in a repeat; [ ] = dose if it differs, or a comment. Calls come from the whole dose curve; as a rule, active = well fitted curve in the direction sought with a large enough effect; inconclusive = small, poorly fitted or top-dose-only effect, or another doubt; inactive = no such curve, though single readings can be large; an effect the other way counts as inactive or inconclusive.
SMILES,G9a inh,Sfp inh,JMJD2A Tudor inh,HP1b binding inh,BAZ2B inh
COc1ccc(NC(=O)CN(C)C(=O)CN2C(=O)C3CCCCC3C2=O)cc1 (stereo not drawn),u,x,n,n,n
COc1ccccc1-n1cc(-c2ccc(C)cc2)[nH]c1=S,u,n,u,n,u
CCC(c1nnc(SCC(=O)NCCc2ccc(Cl)cc2Cl)o1)N(C)C (stereo not drawn),40µM,u,n,n,n
O=C(c1cccc(Cl)c1)N1CCN(Cc2c[nH]c3ccccc23)CC1,n,n,3.55µM,n,n
COC(=O)c1c(NC(=O)Cc2cccs2)sc2c1CCC(C)C2 (stereo not drawn),u,20µM,n,n,n
CCSc1nnc(CCNC(=O)OC(C)(C)C)o1,n,n,n,n,n
CC(=O)Nc1ccc(OC(F)(F)C(F)F)c(NC(C)=O)c1,n,n,n,n,u
COc1ccccc1NS(=O)(=O)c1cccc(C(=O)NCC(C)(C)N2CCOCC2)c1,n[12.7 µM],n,n,n,n
CCN(CC(=O)Nc1ccc(OC)cc1)C(=O)CSCC(=O)Nc1ccc(C)cc1,n[12.7 µM],n,n,n,n
CC1(C)CC(N2CCCCC2)=CC(=[N+]2CCCCC2)C1,u,n,n,n,n
CCOC(=O)Cn1c(=O)n(C2CCCCC2)c2nc(-c3ccccc3Cl)nc(C(N)=O)c21,n,x,n,n,n
COc1ccccc1N1CCN(C(=O)c2sc3nc(C)nc(N4CCN(c5ccccn5)CC4)c3c2C)CC1,25µM,n,u,n,u
O=C(Nc1ccnn1C1CCN(C2CCCCC2)CC1)c1cccc(F)c1,x,n,25µM,n,n
Cc1ccc(S(=O)(=O)N2CC[C@@H]2C(=O)O)cc1,x,x,n,n,x
COc1ccc(N(CC(=O)Nc2cccc(Cl)c2C)S(=O)(=O)c2c(C)nn(C)c2C)cc1,n,x,n,n,x
Oc1ccc(/C=N/NC(=S)Nc2cccnc2)cc1,n[12.7 µM],n,n,n,n
CC(=O)c1cccc(Nc2nc(N3CCOCC3)nc(N3CCOCC3)n2)c1,x,n,n,n,u
CN(C(=O)Cn1nc(C(=O)O)c2ccccc2c1=O)c1ccccc1,n,n,n,n,n
CC(CN1c2ccccc2Sc2ccccc21)N(C)C (stereo not drawn),15µM!,50µM!,u,n,45µM
CCc1ccc(-n2c(CCC(=O)O)ccc2-c2ccc(F)cc2)cc1,10µM,x,u,u,u
CC(C)n1cnnc1SCC(=O)NCC(=O)Nc1ccc(F)cc1,n[12.7 µM],x,n,n,n
Cc1ccc(-c2nnn(CC(=O)N(c3cccc(F)c3)C(C(=O)NC(C)(C)C)c3ccco3)n2)o1 (stereo not drawn),50µM,n,n,n,n
CCS(=O)(=O)c1ccc(N)cc1,3.98µM,n,n,n,n
Cc1nc(-c2ccc(S(=O)(=O)NCc3ccc(F)cc3)cc2)co1,n,x,n,n,n
O=C(CCn1c(=S)oc2ccccc21)NC1CCCCCCC1,x,n,n,n,n
SMILES,G9a inh,Sfp inh,JMJD2A Tudor inh,HP1b binding inh,BAZ2B inh
CCN1C(=O)/C(=C\c2cn(CCC#N)nc2-c2ccc(F)cc2)SC1=S,35µM,u,22µM,u,35µM
CC(NC(=O)CN1CCc2ccccc21)c1ccccc1 (stereo not drawn),25µM,n,n,n,n
Cc1cc2nc(SCCOC(=O)Nc3ccc(Cl)cc3)nc(C)c2cc1C,2µM,n,n,n,n
O=C1C=C(Nc2ccccc2C(=O)O)c2ccccc2C1=O,x,n,22.4µM,15.8µM,35.5µM
O=C(CN1CCN(c2ncccn2)CC1)NCc1ccccc1,56µM,n,n,n,n
COc1cc(NC(=S)Nc2ccc(OC(F)F)cc2)cc(OC)c1,u,n,n,n,n
c1ccc(Cn2c(SCc3nc4ccccc4s3)nnc2-c2ccco2)cc1,7.08µM,20µM,31.6µM,u,u
COc1ccccc1CN1CCCCC1C(=O)O (stereo not drawn),n,n,35µM,n,n
CC(=O)Nc1ccc(CN2CCCCCC2)cc1,n,n,n,n,n
CCc1cc(SC#N)cc(CC)c1NC(=O)CCl,50.1µM,n,n,n,n
Cc1ccc(S(=O)(=O)N(CC(=O)N/N=C/c2ccco2)Cc2ccccc2)cc1,n[12.7 µM],n,u,n,n
O=C(O)c1cccc2c1-c1ccccc1/C2=N\Nc1ccccc1,50.1µM,12.6µM,u,n,n
O=C(NC1CCCCC1)C(c1cccs1)N(CC1CCCO1)C(=O)c1csnn1 (stereo not drawn),n,n,n,n,n
Cc1ccc(CSc2nnc(NC(=O)C3COc4ccccc4O3)s2)cc1 (stereo not drawn),n,n,n,n,n
NS(=O)(=O)c1ccc(Sc2nc3ccccc3s2)c([N+](=O)[O-])c1,45µM,n,u,n,n
Cc1ccc(Nc2c(-c3ccc(O)cc3)nc3cccc(C)n23)cc1,u,x,n,n,n
Nc1cccnc1Sc1ccc(Cl)cc1,n[12.7 µM],n,n,n,n
C=CCN(C(=O)c1ccc2c(c1)nnn2C)c1ccccc1,n,n,n,n,n
O=c1[nH]c(NNC(=S)NCc2ccccc2)nc2c1C1(CCCCC1)Cc1ccccc1-2,20µM,n,u,u,u
CN(CC(=O)NCCc1ccc(S(N)(=O)=O)cc1)Cc1c(F)cccc1Cl,50.1µM,n,n,n,n
CC(OC(=O)C1=Cc2ccccc2OC1)C(=O)NC1CCCC1 (stereo not drawn),n,n,n,n,n
N#Cc1c(NCCO)nc(NCc2ccccc2)c2c1CCN(Cc1ccccc1)C2,u,n,u,n,44.7µM
CCn1c(C)c(C(C)=O)c(N2CCCCC2)nc1=S,45µM,n,n,n,n
COc1cccc(OC)c1-c1nn2c(-c3cc(-c4ccccc4)n[nH]3)nnc2s1,3.5µM,u,45µM,n,8.9µM
O=C1CCCN2N=C(SCC(=O)Nc3ccccc3C(F)(F)F)SC2=N1,n,n,u,u,56µM
COCC(=O)Nc1nc(-c2ccc(-c3ccccc3)cc2)cs1,u,n,n,n,n
COc1cc(S(=O)(=O)NCC2COCCO2)ccc1-n1cnnn1 (stereo not drawn),u,n,n,n,n
O=C(Nc1cc(C(F)(F)F)ccc1Cl)C(Sc1cccc[n+]1[O-])c1ccccc1 (stereo not drawn),8.9µM,n,u,n,n
